In general, inhibition refers to the relative decrease from the control value, in per cent. Broadly, the remaining activity is the signal under treatment as a percentage of the control signal. In general, AC50 refers to the concentration giving half of the maximal activity seen.

Results on 19 compounds are retold here after PubChem BioAssay.

A short description of assay [1]: compounds altering circadian rhythm period length – cell-based, LOPAC library, luminescence reporter (AID 2774).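 Note: values are relative to mean of DMSO wells on each plate.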 Particulars: circadian reporter cells, at 7 µM, actives lie on both sides.
Assay [2] concerns Hepatitis C virus NS3 helicase. Put plainly: blockers of NS3h binding to ssDNA – biochemical, fluorescence polarization, LOPAC1280 library, primary screen (AID 687035; in the data active = inhibition above about 37%). As to conditions: Purified HCV NS3 helicase, Cy5-dT15 ssDNA binding fluorescence polarization; stronger effect = higher value; concentration not given here.
A short description of assay [3]: compounds altering Cy5-DNA-NS3h complex signal – biochemical, LOPAC1280, artefact control for HCV NS3 helicase inhibitor project (AID 687037). Particulars: Cy5-DNA-NS3h complex fluorescence interference counterscreen.
Assay [4] has as its system Aerobactin synthetase IucA (Klebsiella pneumoniae, hypervirulent). Put plainly: biochemical IucA inhibition screen of LOPAC library by absorbance (AID 1346212).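 Note: 100% = no compound wells and 0% = no enzyme wells.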 Particulars: IucA enzyme assay, absorbance (OD) readout; stronger effect = lower value;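 tested at 8 µM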.
A short description of assay [5]: viability loss with induced miR-34 in A549 – imaging, A549 dox-inducible miR-34, nuclei and caspase counts, primary screen (AID 1347080;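 active = compounds whose cell count with miR-34 switched on is under 0.7 times the count with it off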). As to conditions: A549 miR-34 inducible, Hoechst nuclei count, 48 h.
Assay [6] in a line: galactose survival enhancers in mitochondrial complex I cybrids – cell-based, galactose medium, ATP luminescence, primary screen (AID 1645843;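 active = z-score of at least 1.8 in each of two replicates, scored against plate mean and spread of sample wells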;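 note: positive z means more ATP and so rescue of galactose-driven cybrid death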). Particulars: complex I mutant cybrid cells, 72 h, stronger effect = higher value.
A short description of assay [7]: blockers of cellular phospholipid synthesis – cell-based, LOPAC library, screen 4, primary screen (AID 1347384). Particulars: animal cells, phospholipid biosynthesis inhibition screen; at 10 µM.
Assay [8] in a line: viability loss in pontine glioma line – cell-based, SU-DIPG-XVII, MIPE5.0, CellTiter-Glo, qHTS, dose response (AID 1347060; cut-off not given, nearly all actives have AC50 up to about 26 µM;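 for AC50: cells exposed to compound for 48 hours before viability readout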). As to conditions: CellTiter-Glo ATP luminescence. On the technique in general: In ATP-based viability assays light output follows the ATP content of the culture.
Assay [9] can be described thus: viability loss in pontine glioma line – cell-based, SU-DIPG-XIII, MIPE4.0, CellTiter-Glo, qHTS, dose response (AID 1347061; cut-off not given, nearly all actives have AC50 up to about 37 µM;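 note: cells exposed to compound for 48 hours before readout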). Particulars: CellTiter-Glo ATP luminescence.
A short description of assay [10]: viability loss in pontine glioma line – cell-based, JHH-DIPG-1, MIPE4.0, CellTiter-Glo, qHTS, dose response (AID 1347062; cut-off not given, nearly all actives have AC50 up to about 27 µM;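 for AC50: cells exposed to compound for two days before readout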). As to conditions: JHH-DIPG-1 viability, CellTiter-Glo ATP luminescence.
The nature of assay [11]: viability loss in pontine glioma line – cell-based, SU-DIPG-IV, MIPE4.0, CellTiter-Glo, qHTS, dose response (AID 1347063; cut-off not given, nearly all actives have AC50 up to about 30 µM;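 note: compound exposure lasted 48 hours before the viability readout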). Particulars: CellTiter-Glo ATP luminescence.
Assay [12] is described as follows: viability loss in pontine glioma line – cell-based, SU-DIPG-XIII, MIPE5.0, CellTiter-Glo, qHTS, dose response (AID 1347064; cut-off not given, nearly all actives have AC50 up to about 23 µM;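 for AC50: cells exposed to compound for 48 hours before the viability read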). As to conditions: CellTiter-Glo ATP luminescence.
Assay [13] can be described thus: viability loss in pontine glioma line – cell-based, SU-DIPG-XXV, MIPE5.0, CellTiter-Glo, qHTS, dose response (AID 1347065; cut-off not given, nearly all actives have AC50 up to about 26 µM;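 note: cells exposed to compound for 48 hours before ATP readout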). Particulars: CellTiter-Glo ATP luminescence.
Assay [14] is described as follows: JHH-DIPG-1 glioma cell viability, MIPE5.0 library, CellTiter-Glo luminescence, qHTS (AID 1347067; cut-off not given, nearly all actives have AC50 up to about 26 µM;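 note: cells exposed to compound for 48 hours before readout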). As to conditions: JHH-DIPG-1 glioma viability, CellTiter-Glo ATP luminescence.
Assay [15] in a line: growth inhibition of DIPG cells – cell-based, MIPE5.0 library, qHTS (AID 1347068; cut-off not given, nearly all actives have IC50 up to about 30 µM). Particulars: SU-DIPG-XXV viability. In general terms: In qHTS, concentration-response curves come from the screen itself.
Assay [16] is described as follows: growth inhibition of DIPG cells – cell-based, MIPE4.0 library, CellTiter-Glo luminescence, qHTS (AID 1347066; cut-off not given, nearly all actives have AC50 up to about 30 µM;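 note: cells exposed to compound for 48 hours before readout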). As to conditions: SU-DIPG-VI viability, CellTiter-Glo ATP luminescence.
Assay [17] can be described thus: MELAS cybrid and Rieske KO viability enhancers – cell-based, MELAS cybrids, Rieske KO mouse fibroblasts, CellTiter-Glo, primary screen (AID 1508586;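 active = mean z-score across replicates of 1.96 or higher in either the MELAS or the Rieske mutant cell line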;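 note: z relative to plate mean and SD of compound and empty wells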). Particulars: low glucose.
Where [18] appears, read: measured here: relative caspase fold change +Dox/-Dox.
Where [19] appears, read: measured here: total cells with miR-34 induction, stronger effect = lower value.
Where [20] appears, read: measured here: total cells without miR-34 induction.
The mark [21] stands for this setting: stronger effect = lower value, cell number ratio, induced over uninduced.
[22] abbreviates: MELAS cybrid survival, CellTiter-Glo 48 h, stronger effect = higher value.
Setting [23] is: Rieske KO mouse fibroblast survival, CellTiter-Glo 72 h.

SMILES strings stand for the structures. Values joined by “and” are separate entries in the source; they are usually repeats but may differ in a detail not shown here. Equal entries are not always repeated. Results filed as inconclusive are left out. Active and inactive are the calls of the source. Unless noted, the rule behind the calls is not given here.

For `CCN(CC)c1ncnc2c1ncn2[C@@H]1O[C@H](COP(=O)(O)OP(=O)(O)C(Br)(Br)P(=O)(O)O)[C@@H](O)[C@H]1O`, in [1], the period change was 0.205 h (inactive). Also, the inhibition in assay [2] was -1% (inactive). Further, the fluorescence ratio (interference) in assay [3] was 1 (inactive). Also, in [4], the remaining activity is 110% (inactive). The values for the fold change in assay [5] (stronger effect = lower value) and in assay [5] (setting [18]) were 1.01 (inactive) and 2.23, respectively. For the same compound, the figures for the cell count in assay [5] (setting [19]) and in assay [5] (setting [20]) were 10400 and 10200, respectively. For the same compound, in assay [6], the z-score is 0.37 (inactive).

Regarding `O=[N+]([O-])c1ccc(O[C@@H]2O[C@H](CO)[C@@H](O)[C@H](O)[C@H]2F)c([N+](=O)[O-])c1`, the period change in [1] was -0.07 h (inactive). Also, the remaining activity in assay [4] was 96.8% (inactive).

Take `C=CCN1CC[C@]23c4c5ccc(O)c4O[C@@H]2/C(=N/N=C2\CC[C@@]4(O)C6Cc7ccc(O)c8c7[C@@]4(CCN6CC=C)[C@@H]2O8)CC[C@@]3(O)C1C5`: the period change in assay [1] is 0.015 h (inactive). Besides, the remaining activity in [4] was 108% (inactive).

On to `COc1cc(C=C(C#N)C#N)cc(O)c1O`, for which the period change in assay [1] is -0.12 h (inactive). Besides, the remaining activity in [4] was 117% (inactive).

On to `CC(=O)OCC1=C(C(=O)[O-])N2C(=O)[C@@H](NC(=O)CCC[C@@H](N)C(=O)[O-])[C@H]2SC1.[Zn+2]`, for which the period change in assay [1] was -0.01 h (inactive). Besides, the inhibition in assay [2] is 0% (inactive). In assay [3], the fluorescence ratio (interference) was 0.9 (inactive). For the same compound, the remaining activity in [4] was 102% (inactive). For the same compound, the fold change is 1.04 (inactive) in [5] (stronger effect = lower value) and 1.44 in assay [5] (setting [18]). Also, the cell count in assay [5] (setting [19]) amounted to 10400; in assay [5] (setting [20]) it was 10000. The z-score in [6] was -0.275 (inactive).

`C[N+]1(C)C2CC(OC(=O)[C@H](CO)c3ccccc3)CC1C1OC12` (some centres not stated): in assay [1], the period change was -0.095 hour (inactive) and 0.155 hour (inactive). For the same compound, in assay [2], the inhibition is -1% (inactive) and 0% (inactive). In assay [3], the fluorescence ratio (interference) is 1 (inactive). Besides, in assay [4], the remaining activity is 96.4% (inactive). Also, the fold change in [5] (stronger effect = lower value) is 0.984 (inactive) and 1.04 (inactive); in assay [5] (setting [18]) it was 0.938 and 1.11. For the same compound, the cell count in assay [5] (setting [19]) is 10100 and 9050; in [5] (setting [20]), 10300 and 8720. In addition, in assay [6], the z-score is 0.475 (inactive) and 0.45 (inactive).

Turning to `CCN(CC)C(=O)N[C@@H]1C[C@@H]2c3cccc4[nH]cc(c34)C[C@H]2N(C)C1`, the period change in assay [1] is 0.085 h (inactive). In addition, in assay [4], the remaining activity was 102% (inactive).

For `CCCN(CCC)C(=O)Cc1c(-c2ccc(Cl)cc2)nc2c(Cl)cc(Cl)cn12`, the period change in assay [1] is -0.05 h (inactive). Moreover, the remaining activity in [4] was 120% (inactive).

Regarding `Cc1cc([C@@H]2CCCN2C)on1`, the inhibition in assay [2] is -6% (inactive). Further, the fluorescence ratio (interference) in assay [3] was 1 (inactive). In addition, the remaining activity in assay [4] is 91.6% (inactive). Also, the fold change in assay [5] (stronger effect = lower value) was 0.924 (inactive); in assay [5] (setting [18]) it was 1.47. The results for the cell count in assay [5] (setting [19]) and in [5] (setting [20]) were 9420 and 10200, respectively. Also, the compound was called inactive in assay [7]. The z-score in assay [6] was 0.41 (inactive).

Turning to `N[C@@H](Cn1ccc(=O)[nH]c1=O)C(=O)O`, in assay [1], the period change was 0.095 h (inactive). In [4], the remaining activity was 122% (inactive).

`C[C@H]1OC[C@@H](C[N+](C)(C)C)O1`: in assay [1], the period change was -0.07 h (inactive). The remaining activity in assay [4] was 81.5% (inactive).

On to `COCC1(CO)C(=O)C2CCN1CC2` (configuration not stated), for which the AC50 is 23.5 µM (active) in [8]; 20.9 µM (active) in assay [9]; 20.9 µM (active) in assay [10]; 18.7 µM (active) in assay [11]; 8.33 µM (active) in assay [12]; 16.6 µM (active) in [13]. For the same compound, the AC50 in assay [14] was 10.5 µM (active). The compound was called inactive in assay [15].

As for `C=CCN(C1=NCCN1)c1c(Cl)cccc1Cl`, in assay [2], the inhibition was -4% (inactive). Also, the fluorescence ratio (interference) in assay [3] was 1 (inactive). In assay [4], the remaining activity is 95.7% (inactive).

With `CCc1c(C(=O)C(N)=O)c2c(OCC(=O)O)cccc2n1Cc1ccccc1`, the outcome in [8], in assay [9], in assay [10], in [11], in [12] and in assay [13] was inactive. Further, the compound was classed as inactive in assay [16], in [14] and in [15]. For the same compound, the fold change in [5] (setting [21]) was 0.89 (inactive); in assay [5] (setting [18]), 1.11. Also, the cell count stood at 7750 in assay [5] (setting [19]) and 8710 in [5] (setting [20]). For the same compound, the z-score is -0.413 (inactive) in assay [17] (setting [22]) and 0.396 in [17] (setting [23]).

With `CCCN(CCC)CCc1c[nH]c2ccc(C(N)=O)cc12`, in assay [1], the period change is 0.085 h (inactive). Also, the inhibition in assay [2] was 0% (inactive). In assay [3], the fluorescence ratio (interference) is 1.1 (inactive). Further, the remaining activity in assay [4] is 109% (inactive).

`CSCC[C@@H](NC(=O)[C@@H](Cc1ccccc1)NC(=O)CNC(=O)CNC(=O)[C@@H](N)Cc1ccc(O)cc1)C(=O)O`: the outcome in assay [8], in assay [9], in assay [10], in assay [11], in assay [12] and in assay [13] was inactive. Moreover, the compound was called inactive in assay [14] and in assay [15].

As for `COc1cc2cc(c1Cl)N(C)C(=O)C[C@H](OC(=O)C(C)C)[C@]1(C)O[C@@H]1[C@H](C)[C@@H]1C[C@@](O)(NC(=O)O1)[C@H](OC)/C=C/C=C(\C)C2`, the compound was called inactive in assay [8], in [9], in assay [10], in assay [11] and in assay [16]. For the same compound, the AC50 in assay [12] is 0.0332 µM (active); in assay [13] it was 0.00662 µM (active); in [14], 0.00742 µM (active).

Turning to `Cc1ccccc1-n1c(Cn2ncc3c(N)ncnc32)nc2cccc(C)c2c1=O`, the call in assay [8], in assay [9], in [12], in assay [13], in [14] and in [15] was inactive. Moreover, the fold change in assay [5] (setting [21]) was 0.903 (inactive); in assay [5] (setting [18]) it was 0.968. Further, the cell count in [5] (setting [19]) came out at 8570; in assay [5] (setting [20]) it was 9490. The values for the z-score in [17] (setting [22]) and in [17] (setting [23]) were -0.332 (inactive) and 0.957, respectively.

As for `C[C@@H]1O[C@H](C[N+](C)(C)C)CS1`, the period change in [1] is -0.11 h (inactive). In addition, in [2], the inhibition is -1% (inactive). In assay [3], the fluorescence ratio (interference) was 1 (inactive). In addition, in assay [4], the remaining activity was 81.1% (inactive).
